Compound activity from PubChem BioAssay.
Rows were chosen to be rich in hits. Some 4.6% of all compounds tested hit in one or more screens of this group.
TRHR ag: TRH receptor (human) agonism | P34981 | TRHR cells, calcium flux fluo-8, FDSS agonist mode | 360,000 compounds, 0.18% hits | activation, % at 2 µM
Target sequence (P34981 whole entry, looked up): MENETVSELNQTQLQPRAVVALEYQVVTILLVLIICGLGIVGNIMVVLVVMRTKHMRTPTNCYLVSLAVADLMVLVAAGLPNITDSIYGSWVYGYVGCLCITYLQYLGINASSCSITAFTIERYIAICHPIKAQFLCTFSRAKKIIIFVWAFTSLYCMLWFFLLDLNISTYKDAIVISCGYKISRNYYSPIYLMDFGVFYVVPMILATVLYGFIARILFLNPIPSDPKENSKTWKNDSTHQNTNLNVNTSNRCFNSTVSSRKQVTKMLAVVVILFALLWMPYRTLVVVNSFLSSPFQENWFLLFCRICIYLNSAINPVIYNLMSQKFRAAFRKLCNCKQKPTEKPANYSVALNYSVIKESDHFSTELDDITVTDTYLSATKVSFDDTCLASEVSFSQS
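TRHR-expressing cells loaded with fluo-8 calcium dye; 23 nL library compound pin-transferred, kinetic FDSS fluorescence (Ex 480/Em 530) recorded about 180 s for agonist-induced calcium release, before a 10 nM TRH EC20 addition for potentiator mode.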
TRHR PAM: allosteric enhancers of human TRH receptor. AID 493056. TRHR cells, fluo-8 calcium fluorescence, EC20 TRH enhancement. 360,000 compounds, 0.66% hits. P34981. enhancement, % at 2 µM; in the data active means enhancement above about 30%
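Enhancer read-out: after compound pinning and an initial kinetic agonist-mode read, an EC20 of TRH (10 nM final) was injected and fluo-8 calcium signal (Ex 480/Em 530) followed at 1 s/cycle for 100 cycles in TRHR-expressing cells.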
D1 PAM: potentiators of human D1 dopamine receptor; P21728; HEK293 TREx D1 cells, calcium flux, dopamine EC20 potentiation; potentiation, % at 10 µM; 360,000 compounds, 0.036% hits; in the data active means potentiation above about 30%
D1 agonist: agonists of human D1 dopamine receptor | HEK293 T-REx D1 cells, calcium flux, agonist mode | P21728 | activation, % at 2 µM | 360,000 compounds, 1% hits
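Inducible HEK293 T-REx D1 cells, force-coupled to calcium signalling, were plated at 4000 cells/well with tetracycline and held overnight at 30 C. After no-wash calcium dye loading, compound-evoked calcium rise over 180 s flagged agonists.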
D1 antag: human D1 dopamine receptor antagonism; P21728; HEK293 TREx D1 cells, calcium flux, dopamine EC80; hits give low values; activity change, negative = inhibition, % at 10 µM; 360,000 compounds, 3.2% hits; in the data active means activity change below about -30%
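After overnight tetracycline induction at 30 C, force-coupled D1 HEK293 cells took up a no-wash calcium dye at room temperature. Compounds were added and monitored 180 s, and the response to EC80 dopamine was then recorded.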
Of the large screens only hits and unclear results are named; the others gave an inactive call; ! = not active in a repeat. Unless noted, no stated cut-off is given here; in the data, active means activation above about 30%; inactive means the rest.

CC(C)CC1(C(=O)NCc2cc(F)cc(C(F)(F)F)c2)C=CCN1C(=O)c1ccccc1 (centres undefined)	D1 antag -30
N=C1C(c2nc3ccccc3[nH]2)=C(O)CN1C1CCCCC1	none
CCCOc1ccc(C(=O)N2CCCc3ccccc32)cc1	D1 antag -45.0
Cc1sc2ncn(CC(=O)NCC(=O)N(C)Cc3ccccc3)c(=O)c2c1C	none
CN(CC(=O)NCc1ccc(F)cc1)CC(=O)Nc1ccc(Cl)c(C(F)(F)F)c1	D1 antag -33
Cc1cccc2cc(CN(Cc3ccco3)C(=O)Nc3cccc(C#N)c3)c(Cl)nc12	D1 antag -55.0
CC(C)c1c(C(=O)N/N=C/c2ccoc2)nnn1-c1nonc1N	none
S=c1[nH]nc(-c2ccccc2Cl)n1/N=C/C=C/c1ccco1	D1 antag -36
CC(C)c1ccc(S(=O)(=O)NCc2ccc3c(c2)CCN3C(=O)c2ccccc2)cc1	none
COc1cc(NC(=O)c2cc(-c3ccccc3O)no2)cc(OC)c1OC	none
CCOc1ccc(N/N=C(/C#N)C(N)=O)cc1	none
COc1cccc(C(=O)NCC(=O)OCC(=O)C(C)(C)C)c1	none
CC(C)(C)C(=O)COC(=O)CNC(=O)c1ccc(Oc2ccccc2)cc1	D1 agonist 159, D1 antag -49
Brc1ccc(NC2=Nc3ccccc3CC2)cc1	D1 antag -30.0
Cc1ccc(S(=O)(=O)N2CCOCC2)cc1C(=O)Nc1ccc(C(N)=O)cc1	D1 antag -32
CCOC(=O)c1sc2ccccc2c1OC(=O)c1ccccc1	none
COc1cc(Cl)c(C)cc1NC(=O)CN(C)Cc1cccc(OC)c1OC	D1 agonist 50
CCCCn1c(CCc2ccccc2)nc2cc3[nH]c(=O)c(C(C)C)nc3cc21	D1 antag -82
O=C(COC(=O)c1cc(=O)[nH]c2ccccc12)Nc1nccs1	none
O=C(CSc1ccccc1)NNC(=O)c1ccncc1	TRHR PAM 32
C=CCNC(=O)CSc1nnc(-c2ccc(S(=O)(=O)N3CCCC3)cc2)n1C	none (no result: D1 PAM)
CCN(CC)c1ccc(/C=C(/C#N)C(=O)NC(C)C)o1	D1 agonist 57
Cc1ccccc1Nc1nc(NCc2ccco2)c2ccccc2n1	D1 antag -36.1
COc1ccc(CCNC(=O)COc2ccc(N(C)S(=O)(=O)c3ccc(C)cc3)cc2)cc1	D1 antag -31.0
CCOC(=O)c1ccccc1NC(=O)CSc1cn(CC(=O)N2CCOCC2)c2ccccc12	none
COc1ccccc1-c1cc(C(=O)N2CCc3ccccc3C2)c2ccccc2n1	D1 antag -86
Cc1ccccc1NC(=S)NC1CC2CCC(C1)N2Cc1ccco1 (centres undefined)	none
Cc1ccc(C)c(NC(=O)CN(C)S(=O)(=O)c2cccc3cccnc23)c1	TRHR PAM 32!
CCOC(=O)c1cnc2ccc(Cl)cc2c1Nc1ccc(OCC)cc1	D1 antag -58
CCOc1cc(CNCCN2CCOCC2)ccc1OCc1ccccc1Cl	D1 agonist 37
Cc1ccc(Cn2c3ccccc3c3cnn(CC(=O)Nc4cc(Cl)ccc4C)c(=O)c32)cc1	TRHR PAM 44.6
CNCCCCOc1ccccc1-c1ccccc1	D1 agonist 38, D1 antag -48
O=C(NC1CCCCC1)/C(=C/c1ccc(Cl)cc1)NC(=O)c1ccccc1	none
O=C(O)CSC1CC(=O)N(c2ccc(Cl)cc2)C1=O (centres undefined)	none
CN(C)c1nc(N)nc(CSc2nnnn2-c2ccc(F)cc2)n1	TRHR PAM 38.0
COC(=O)/C=c1/s/c(=C(\C#N)C(=O)NCc2ccco2)n(-c2ccccc2)c1=O	D1 antag -33
Cc1cccc(C)c1NC(=O)CCC(=O)N1Cc2ccccc2Oc2ncccc21	none
CCC(=O)N1CCc2cc(CNC(=O)Nc3ccc(OC)cc3OC)ccc21	none
O=S(=O)(Nc1ccccc1O)c1cccc2cccnc12	D1 antag -35
CC1CCN(c2ccc3c(c2)S(=O)(=O)c2cccc(C(=O)NCc4ccc(F)cc4)c2C3=O)CC1	TRHR ag 78, D1 agonist 337
Cc1ccc(NC(=O)C(=O)NCC(c2ccc3c(c2)OCO3)N2CCN(C)CC2)cc1C (centres undefined)	none
O=C(c1cc2ccccc2o1)N(Cc1nnc(-c2ccccc2Cl)o1)C1CC1	none
O=C(Nc1ccc(Cl)cc1)N1CCN(C(=O)C2CCCO2)CC1 (centres undefined)	none
CCN1CCN(CCCNC(=O)Cn2cc3c(n2)CCCC3)CC1	none (no result: D1 PAM)
Cc1ccc(C)c(NC(=O)CCCN2C(=O)C(c3ccccc3)Oc3cccnc32)c1 (centres undefined)	TRHR PAM 53.0
CCn1c(-c2ccsc2)nc2c1c(=O)[nH]c(=O)n2Cc1ccccc1	D1 antag -52.4
CCc1ccc(OCC(=O)NCC(c2ccc(Cl)cc2)N2CCOCC2)cc1 (centres undefined)	none
COc1ccc(CCNC(=O)CN(c2cc(C(F)(F)F)ccc2Cl)S(C)(=O)=O)cc1	none
COc1cn(CC(=O)Nc2cccc(C)c2)c(CN2CCCCC2)cc1=O	none
COc1ccc(-c2noc(CC(=O)Nc3ccc(F)cc3F)n2)cc1	none
Cc1[nH]c2c(Br)cccc2c1[C@H]1[C@@H](CC#N)C1(C)C	TRHR PAM 32
C=C(C)CN1CCN(c2c(CCC#N)c(C)c(C#N)c3nc4ccccc4n23)CC1	D1 antag -38
Cc1ccc(NC(=S)NC2CC3CCCC(C2)N3Cc2ccco2)cc1 (centres undefined)	D1 agonist 41.2, D1 antag -65.4
CCn1c(=O)n(CC(=O)Nc2cccc(OC)c2)c(=O)c2ccccc21	none
COc1ccc(-c2nn(CCC#N)cc2C(=O)Nc2cccc(C(=O)O)c2)cc1OC	D1 antag -36
Cc1ccc(C2CCN(C(=O)Nc3ccccc3)C2)cc1 (centres undefined)	none
COc1ccc(-n2nc3cc(C)c(NC(=O)c4ccc(-c5ccc(Br)cc5)o4)cc3n2)cc1	none
O=C(c1ccco1)N(Cc1cccs1)c1ccc(F)cc1	none
O=[N+]([O-])c1cc(C(F)(F)F)ccc1Oc1cccnc1[N+](=O)[O-]	D1 antag -81
CCN(CC)c1cc2c(cc1F)c(=O)c(S(=O)(=O)c1ccc(OC)cc1)cn2Cc1ccccc1	none
CN(C)c1ccc(/C=C(\C#N)C(=O)Nc2nc3c(s2)CCN(Cc2ccccc2)C3)cc1	D1 agonist 68.2
O=C(Nc1ccccc1O)c1ccc(NC(=O)C2CC2)cc1	D1 antag -33
CCc1ccc(OC)c(S(=O)(=O)NCCOc2ccccc2)c1	TRHR PAM 31
CCCCCNC(=O)c1cc(S(=O)(=O)N2CCCCC2)ccc1F	D1 antag -62.1
